This is an account of results in PubChem BioAssay (NCI).

Each structure is given as a SMILES string. This is part of a sample that, as a whole, favours compounds with a hit. Of some 83,000 tested, about 20% had one in any assay.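 The test compound was applied at a single concentration to cells in 96-well plates for 48 hours, and percent growth was recorded.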 Values without a mark were called inactive. Active and inactive are the calls of the source. The calls were made as follows: active = growth percent below 10; inactive = the rest.

Among the test systems are DU-145 prostate; K-562 leukemia; MALME-3M melanoma; MDA-MB-231 breast; RXF 393 renal; SF-268 CNS; SF-295 CNS; SF-539 CNS; UACC-257 melanoma; M14 melanoma.
Test in all cases: NCI-60 one-dose screen, 48 h (100 = growth as untreated, 0 = no growth, -100 = all killed)
Common to all, as to settings: 10 µM unless noted

`COc1cc2c(cc1-c1c(C)noc1C)ncc1nc(C3CCCC3)n([C@H](C)COC(F)F)c12`: the growth was 67.7% with DU-145 prostate; 23.5% in the test on K-562 leukemia; 71.1% with MALME-3M melanoma; 44.6% in the test on MDA-MB-231 breast; 48.6% in the test on RXF 393 renal; 62.6% in the test with SF-268 CNS. In addition, the growth in the test on SF-295 CNS was 50.3%; with SF-539 CNS, 38.5%; in the test on UACC-257 melanoma, 32.1%; in the test with M14 melanoma it was 40.9%.

`COc1ccc(/C=C\c2cc(OC)c(OC)c(OC)c2)cc1OC(=O)c1cccc(Cn2cc(CCOC(=O)[C@H](N)Cc3cn(C)c4ccccc34)nn2)c1`: the growth with DU-145 prostate is -8.08% (active); with K-562 leukemia it was 4.84% (active); in the test with MALME-3M melanoma, 65.4%; in the test with MDA-MB-231 breast it was 42.8%; in the test with RXF 393 renal it was 34.9%; in the test with SF-268 CNS, 23.1%. Besides, the growth was 14.2% in the test with SF-295 CNS, -13.6% (active) with SF-539 CNS, 68.2% in the test with UACC-257 melanoma and 9.47% (active) in the test with M14 melanoma.

For `Cc1ccc(O)c(N2C(=NCc3ccco3)NS(=O)(=O)c3cnccc32)c1`, the growth in the test on DU-145 prostate was 118%; in the test on K-562 leukemia, 71.4%; with MALME-3M melanoma, 107%; in the test on MDA-MB-231 breast, 111%; with RXF 393 renal, 57.9%; in the test on SF-268 CNS, 100%. Further, the growth was 0.898% (active) in the test with SF-295 CNS, 97.9% with SF-539 CNS, 124% in the test with UACC-257 melanoma and 98.4% with M14 melanoma.

As for `CCN=C1C=CC(=C(c2ccc(N)cc2)c2ccc(N(CC)CC)c(C)c2)C=C1`, the growth with DU-145 prostate is -20.6% (active); in the test with K-562 leukemia it was 3.56% (active); with MALME-3M melanoma, -31% (active); in the test on MDA-MB-231 breast, -17.6% (active); with RXF 393 renal it was -16.7% (active); with SF-268 CNS, 4.51% (active). Further, the growth was -19.1% (active) with SF-295 CNS, -31.2% (active) in the test with SF-539 CNS, -0.947% (active) in the test on UACC-257 melanoma and -42.1% (active) in the test on M14 melanoma.

For the compound `O=C1CC[C@H](c2ccc(O)c3c2C(=O)[C@@H]2O[C@@H]2C3=O)c2cccc(O)c21`, the growth in the test with DU-145 prostate was 21.1%; with K-562 leukemia it was 0.986% (active); in the test with MALME-3M melanoma, 86.5%; in the test on MDA-MB-231 breast, 43.5%; in the test on RXF 393 renal, 16.9%; in the test with SF-268 CNS, 84.4%. Further, the growth was 91.3% in the test with SF-295 CNS, 75% in the test on SF-539 CNS, 38% with UACC-257 melanoma and 69.6% with M14 melanoma.

Take `Cc1ccc(C2=NN3C(C2)c2cc(Br)ccc2OC32CCN(Cc3ccccc3)CC2)o1` (stereo not given): the growth in the test on DU-145 prostate is 98.8%; with K-562 leukemia, 85.3%; in the test with MALME-3M melanoma it was 103%; in the test with MDA-MB-231 breast, 92.3%; with RXF 393 renal, 110%; with SF-268 CNS, 84.4%. The growth in the test with SF-295 CNS was 100%; with SF-539 CNS, 101%; in the test with UACC-257 melanoma, 101%; in the test with M14 melanoma, 106%.

As to `O=C1/C(=C/N2N=C(c3ccc4ccccc4c3)CC2c2ccccc2O)SC(=S)N1c1cccnc1` (stereo not given), the growth is 24.8% in the test on DU-145 prostate; 10.9% in the test on K-562 leukemia; 79.5% in the test with MALME-3M melanoma; 53% with MDA-MB-231 breast; -8.6% (active) in the test on RXF 393 renal; 31.9% in the test with SF-268 CNS. Besides, the growth was 10.5% in the test with SF-295 CNS, -26.2% (active) in the test on SF-539 CNS, 69.1% in the test on UACC-257 melanoma and 7.17% (active) in the test on M14 melanoma.

On to `COc1cccc(/C=N/NC(=O)c2ccccc2Nc2ccnc(C(F)(F)F)c2)c1O`, for which the growth is 22.8% in the test with DU-145 prostate; 33.7% in the test on K-562 leukemia; 1.24% (active) in the test with MALME-3M melanoma; 42.6% with MDA-MB-231 breast; 21% in the test on RXF 393 renal; 18.9% in the test with SF-268 CNS. Also, the growth with SF-295 CNS was 18.6%; in the test on SF-539 CNS it was 0.849% (active); in the test on UACC-257 melanoma, 8.18% (active); in the test on M14 melanoma it was -30.1% (active).

For `CC(=O)O[C@H]1CC[C@]2(C)[C@H]3CC=C4[C@@H]5CC(C)(C)CC[C@]5(C(=O)NCCNCCN)CC[C@@]4(C)[C@]3(C)CC[C@H]2C1(C)C`, the growth with DU-145 prostate was -45.3% (active); in the test on K-562 leukemia, -47.2% (active); in the test with MALME-3M melanoma, -71.2% (active); in the test on MDA-MB-231 breast, -66.5% (active); with RXF 393 renal it was 44.9%; in the test on SF-268 CNS it was 74.3%. Further, the growth in the test with SF-295 CNS is 92.8%; in the test with SF-539 CNS, 70.3%; in the test on UACC-257 melanoma it was -42.3% (active); in the test on M14 melanoma it was -81.4% (active).

Take `CCCOc1cc2ccccc2cc1C(=O)Nc1nc(N)c2c(ccc3nccc32)[nH]1`: the growth in the test on DU-145 prostate is -65.8% (active); in the test on K-562 leukemia, -28.9% (active); in the test with MALME-3M melanoma it was -76.1% (active); in the test on MDA-MB-231 breast, -67.1% (active); in the test with RXF 393 renal it was -77.1% (active); in the test on SF-268 CNS it was -68.6% (active). Also, the growth was -76.6% (active) with SF-295 CNS, -77.7% (active) in the test on SF-539 CNS, -77.6% (active) with UACC-257 melanoma and -69.8% (active) in the test on M14 melanoma.

As for `Cc1ccc(OC(=O)c2ccc(Cl)cc2)cc1`, the growth is 112% in the test with DU-145 prostate; 96.6% in the test with K-562 leukemia; 101% in the test on MALME-3M melanoma; 81.7% in the test on MDA-MB-231 breast; 109% in the test with RXF 393 renal; 45.2% in the test on SF-268 CNS. The growth is 93.3% in the test on SF-295 CNS, 95% in the test on SF-539 CNS, 102% with UACC-257 melanoma and 102% in the test on M14 melanoma.

On to `NC1=C(Cl)C(=O)c2ccc(S(N)(=O)=O)cc2C1=O`, for which the growth in the test with DU-145 prostate was -90.1% (active); with K-562 leukemia it was -12.7% (active); in the test with MALME-3M melanoma it was -96.1% (active); in the test on MDA-MB-231 breast it was -3.41% (active); in the test with RXF 393 renal, -99.2% (active); in the test with SF-268 CNS, -74.4% (active). The growth with SF-295 CNS is -86.1% (active); in the test on SF-539 CNS, -84.5% (active); in the test on UACC-257 melanoma, -95.3% (active); with M14 melanoma, -89.6% (active).

Consider `O=C(Nc1cccc2[nH]c(C(F)(F)F)nc12)c1ccc(-n2cnnn2)cc1`, for which the growth in the test on DU-145 prostate was 102%; in the test on K-562 leukemia, 21.5%; in the test with MALME-3M melanoma it was 84.5%; in the test on MDA-MB-231 breast, 93.1%; in the test with RXF 393 renal, 96.1%; with SF-268 CNS it was 96%. The growth is 92.5% in the test with SF-295 CNS, 103% with SF-539 CNS, 107% in the test on UACC-257 melanoma and 107% with M14 melanoma.
